# Source: the supplement of paper PMC8728848
# Many of the other results were omitted from the sample, so the strongest signals are more common in it than they were.
# B1: Mermaid1 (Stilbonema majum) (protein)
# chain: MGSSHHHHHHSSGLVPRGSHMAASGWLRSPQGTVVKLYRRSLSWSKADEFCKDVDGRLVVDRTADMHLFLIKNVLKEKKSRVWVGLRRTAPHSRTWIWSDGTRQNEDDLDANLWLRDEPNDAAGEEECALFMYSPWEKAWGLNDYLCRGGCRSYQFICEKWIR
# What was measured:
# Assay in all cases: glycan array binding signal (z-score within array); higher = stronger binding
# Settings in all cases: glycan notation: IUPAC condensed, linker removed
# [1] = target: Gal(b1-4)GlcNAc(b1-3)Gal(b1-4)GlcNAc(b1-3)Gal(b1-4)GlcNAc(b1-3)Gal(b1-4)GlcNAc(b1-3)Gal(b1-4)GlcNAc(b1-2)Man(a1-3)[Gal(b1-4)GlcNAc(b1-3)Gal(b1-4)GlcNAc(b1-3)Gal(b1-4)GlcNAc(b1-3)Gal(b1-4)GlcNAc(b1-3)Gal(b1-4)GlcNAc(b1-2)Man(a1-6)]Man(b1-4)GlcNAc(b1-4)GlcNAc
# Summary of the method: (§1)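 Negative Z-scores can be read as non-binding. The Z-score is calculated within each array and then averaged across arrays of one protein sequence at different concentrations or buffers and across linkers. Arrays, 3228 in all, were curated from the Consortium for Functional Glycomics database and kept only where the protein sequence was available.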
# [2] = target: Gal(b1-4)GlcNAc(b1-3)Gal(b1-4)GlcNAc(b1-3)Gal(b1-4)GlcNAc(b1-3)Gal(b1-4)GlcNAc(b1-3)Gal(b1-4)GlcNAc(b1-2)Man(a1-3)[Gal(b1-4)GlcNAc(b1-3)Gal(b1-4)GlcNAc(b1-3)Gal(b1-4)GlcNAc(b1-3)Gal(b1-4)GlcNAc(b1-3)Gal(b1-4)GlcNAc(b1-2)Man(a1-6)]Man(b1-4)GlcNAc(b1-4)[Fuc(a1-6)]GlcNAc
# Summary of the method: as §1
# [3] = target: Gal(b1-4)GlcNAc(b1-3)Gal(b1-4)GlcNAc(b1-3)[Gal(b1-4)GlcNAc(b1-3)Gal(b1-4)GlcNAc(b1-6)]GalNAc
# Summary of the method: as §1
# Gal3S(b1-3)GlcNAc = target: Gal3S(b1-3)GlcNAc
# Summary of the method: as §1
# Gal3S6S(b1-4)GlcNAc6S = target: Gal3S6S(b1-4)GlcNAc6S
# Summary of the method: as §1
# Gal6P(b1-4)GlcNAc = target: Gal6P(b1-4)GlcNAc
# Summary of the method: as §1
# [4] = target: GalNAc(b1-3)Gal(a1-6)Gal(b1-4)Glc
# Summary of the method: as §1
# [5] = target: GalNAc(b1-4)GlcNAc(b1-2)Man
# Summary of the method: as §1
# [6] = target: GalNAc3S(b1-4)[Fuc(a1-3)]GlcNAc
# Summary of the method: as §1
# GlcA(b1-3)GlcNAc = target: GlcA(b1-3)GlcNAc
# Summary of the method: as §1
# [7] = target: GlcNAc(b1-2)Man(a1-3)[GlcNAc(b1-2)Man(a1-6)]Man(b1-4)GlcNAc(b1-4)GlcNAc
# Summary of the method: as §1
# [8] = target: GlcNAc(b1-2)[GlcNAc(b1-4)]Man(a1-3)[GlcNAc(b1-4)][GlcNAc(b1-2)[GlcNAc(b1-6)]Man(a1-6)]Man(b1-4)GlcNAc(b1-4)[Fuc(a1-6)]GlcNAc
# Summary of the method: as §1
# [9] = target: GlcNAc(b1-3)Gal(b1-3)GalNAc
# Summary of the method: as §1
# GlcNAc(b1-3)Gal(b1-4)Glc = target: GlcNAc(b1-3)Gal(b1-4)Glc
# Summary of the method: as §1
# [10] = target: GlcNAc(b1-3)Gal(b1-4)GlcNAc
# Summary of the method: as §1
# [11] = target: GlcNAc(b1-3)Gal(b1-4)GlcNAc(b1-3)Gal(b1-4)GlcNAc(b1-3)Gal(b1-4)GlcNAc(b1-2)Man(a1-3)[GlcNAc(b1-3)Gal(b1-4)GlcNAc(b1-3)Gal(b1-4)GlcNAc(b1-3)Gal(b1-4)GlcNAc(b1-2)Man(a1-6)]Man(b1-4)GlcNAc(b1-4)[Fuc(a1-6)]GlcNAc
# Summary of the method: as §1
# [12] = target: GlcNAc(b1-3)Gal(b1-4)GlcNAc(b1-6)[GlcNAc(b1-3)Gal(b1-3)]GalNAc
# Summary of the method: as §1
# [13] = target: Man(a1-2)Man(a1-3)[Man(a1-6)]Man(a1-6)[Man(a1-2)Man(a1-3)]Man(b1-4)GlcNAc(b1-4)GlcNAc
# Summary of the method: as §1
# Man(b1-4)GlcNAc = target: Man(b1-4)GlcNAc
# Summary of the method: as §1
# [14] = target: Neu5Ac(a2-3)Gal(b1-3)GalNAc6S
# Summary of the method: as §1
# [15] = target: Neu5Ac(a2-3)Gal(b1-3)GlcNAc6S
# Summary of the method: as §1
# [16] = target: Neu5Ac(a2-3)Gal(b1-3)[Fuc(a1-4)]GlcNAc(b1-3)Gal(b1-4)[Fuc(a1-3)]GlcNAc
# Summary of the method: as §1
# [17] = target: Neu5Ac(a2-3)Gal(b1-4)GlcNAc(b1-2)[Neu5Ac(a2-3)Gal(b1-4)GlcNAc(b1-4)]Man(a1-3)[GlcNAc(b1-4)][Neu5Ac(a2-3)Gal(b1-4)GlcNAc(b1-2)[Neu5Ac(a2-3)Gal(b1-4)GlcNAc(b1-6)]Man(a1-6)]Man(b1-4)GlcNAc(b1-4)GlcNAc
# Summary of the method: as §1
# [18] = target: Neu5Ac(a2-3)Gal(b1-4)GlcNAc(b1-6)[Gal(b1-3)]GalNAc
# Summary of the method: as §1
# [19] = target: Neu5Ac(a2-3)Gal(b1-4)[Fuc(a1-3)]GlcNAc(b1-3)Gal(b1-4)GlcNAc
# Summary of the method: as §1
# Neu5Ac(a2-3)GalNAc = target: Neu5Ac(a2-3)GalNAc
# Summary of the method: as §1
# [20] = target: Neu5Ac(a2-6)Gal(b1-4)GlcNAc(b1-2)Man(a1-6)Man(b1-4)GlcNAc(b1-4)GlcNAc
# Summary of the method: as §1
# [21] = target: Neu5Ac(a2-6)Gal(b1-4)GlcNAc(b1-3)Gal(b1-4)[Fuc(a1-3)]GlcNAc(b1-3)Gal(b1-4)[Fuc(a1-3)]GlcNAc
# Summary of the method: as §1
# Neu5Ac(a2-8)Neu5Ac = target: Neu5Ac(a2-8)Neu5Ac
# Summary of the method: as §1
# [22] = target: Neu5Gc(a2-3)Gal(b1-3)GlcNAc
# Summary of the method: as §1
# [23] = target: Neu5Gc(a2-8)Neu5Gc(a2-6)Gal(b1-4)GlcNAc
# Summary of the method: as §1
binder,measurement,setting,value
B1,glycan array binding signal (z-score),[1],0.715
same,glycan array binding signal (z-score),[2],-0.28
same,glycan array binding signal (z-score),[3],-0.17
same,glycan array binding signal (z-score),Gal3S(b1-3)GlcNAc,0.37
same,glycan array binding signal (z-score),Gal3S6S(b1-4)GlcNAc6S,-0.524
same,glycan array binding signal (z-score),Gal6P(b1-4)GlcNAc,-0.911
same,glycan array binding signal (z-score),[4],-0.59
same,glycan array binding signal (z-score),[5],3.48
same,glycan array binding signal (z-score),[6],0.714
same,glycan array binding signal (z-score),GlcA(b1-3)GlcNAc,-0.379
same,glycan array binding signal (z-score),[7],-0.645
same,glycan array binding signal (z-score),[8],-0.663
same,glycan array binding signal (z-score),[9],-0.864
same,glycan array binding signal (z-score),GlcNAc(b1-3)Gal(b1-4)Glc,0.313
same,glycan array binding signal (z-score),[10],-0.029
same,glycan array binding signal (z-score),[11],0.762
same,glycan array binding signal (z-score),[12],-0.841
same,glycan array binding signal (z-score),[13],-0.285
same,glycan array binding signal (z-score),Man(b1-4)GlcNAc,8.49
same,glycan array binding signal (z-score),[14],0.152
same,glycan array binding signal (z-score),[15],0.494
same,glycan array binding signal (z-score),[16],2.98
same,glycan array binding signal (z-score),[17],-0.428
same,glycan array binding signal (z-score),[18],5.42
same,glycan array binding signal (z-score),[19],-0.359
same,glycan array binding signal (z-score),Neu5Ac(a2-3)GalNAc,-0.535
same,glycan array binding signal (z-score),[20],-0.437
same,glycan array binding signal (z-score),[21],-0.822
same,glycan array binding signal (z-score),Neu5Ac(a2-8)Neu5Ac,-0.351
same,glycan array binding signal (z-score),[22],-0.396
same,glycan array binding signal (z-score),[23],0.03
